Source: PubChem
In the library only some 8.1% were active in any assay of this set; here they are far more common.
ELG1 repair inh: qHTS screen for small molecules that inhibit ELG1-dependent DNA repair in human embryonic kidney (HEK293T) cells expressing luciferase-tagged ELG1. HEK293T ELG1-luciferase reporter, luminescence, 16 h; DNA damage induced by 5-fluorouridine. 330,000 tested, 2.3% active. Potency, µM (doses to about 46.1 µM), for the others: top-dose activity change, negative = inhibition, hits mostly inhibitors. AID 504467, 2011; further: on the % scale 0 is the no-effect control and ±100 the full control effect; nearly all actives have a fitted effect of over 55% in size
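Overnight (16 hr) co-exposure of 2,000 cells/well to 5-fluorouridine and compound at 37 °C preceded detection. Luciferase was quantified via ONE-Glo luminescence; loss of signal denotes inhibition.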
MCF10A rereplic: A quantitative high throughput screen for small molecules that induce DNA re-replication in MCF 10a normal breast cells; 350,000 tested, 2.9% active; Potency, µM (highest dose often 46.1 µM), for the others: at the highest dose activity, positive = re-replication, most hits filed as activators; MCF 10A DNA re-replication, Hoechst nuclear intensity, 48 h; further: % of control where 0% means no effect; nearly all actives have a fitted effect of over 50% in size
KB-3-1 cytotox: qHTS assay for MDR1-selective chemotherapeutics: Primary screen using the parental adenocarcinoma cell KB-3-1. 400,000 tested, 1.4% active. Potency, µM (top dose mostly 46.1 µM), actives largely listed as cytotoxic. KB-3-1 viability, CellTiter-Glo ATP luminescence, 72 h; further: on the % scale 0 is the no-effect control and ±100 the full control effect; nearly all actives have a fitted effect of over 60% in size
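Here the drug-naive KB-3-1 line serves as comparator for MDR sub-line selectivity; cells received compound titrations, 72 h at 37 °C, then CellTiter-Glo readout.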
KB-V1 MDR tox: qHTS assay for MDR1-selective chemotherapeutics: Primary screen using the drug-selected MDR subline cells KB-V1 | KB-V1 MDR cells viability, CellTiter-Glo, 72 h | Potency, µM (top dose mostly 46.1 µM), hits mostly cytotoxic | 400,000 tested, 3.4% active | AID 1347076, 2019; further: on the % scale 0 is the no-effect control and ±100 the full control effect; nearly all actives have a fitted effect of over 60% in size
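Cytotoxicity toward P-gp-expressing KB-V1 cells was determined as loss of CellTiter-Glo luminescence after 72 h at 37 degrees C. Compounds were tested in quantitative HTS format across a concentration range, with curves fitted to normalized data.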
SW480 rereplic: A quantitative high throughput screen for small molecules that induce DNA re-replication in SW480 colon adenocarcinoma cells. SW480 DNA re-replication, Hoechst DNA content imaging, 48 h. Potency, µM (highest dose often 46.1 µM), without a hit: at the highest dose re-replication activation, actives largely listed as activators. 340,000 tested, 1.8% active. AID 624297, 2012; further: % of control where 0% means no effect; nearly all actives have a fitted effect of over 55% in size
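250 cells/well; 23 nL cpd via pin tool; 48 hr, 37 C, 5% CO2; Hoechst 40 min; imager read of total nuclear intensity, ex 405/em 500-530 nm.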
The depositor's hits bear a star; i = inactive; u = inconclusive; x = not tested or not shown; [ ] = another dose, or the depositor's remark. The call rests on the fitted dose curve; in most records, active means well fitted curve in the direction sought with a large enough effect; inconclusive means small, poorly fitted or top-dose-only effect, or another doubt; inactive means no such curve, though single readings can be large; an effect the other way counts as inactive or inconclusive. Potency means the concentration at half of the fitted maximal effect.

SMILES	ELG1 repair inh	MCF10A rereplic	KB-3-1 cytotox	KB-V1 MDR tox	SW480 rereplic
CCCCC(=O)N(c1ccc2oc(C)c(C(C)=O)c2c1)S(=O)(=O)c1ccc(F)cc1C	x	x	i	i	x
CCC(C(=O)N1CCCC1)n1nc(C)c2c(C)n(-c3ccccc3)nc2c1=O (stereo not given)	15%	0%	i	i	21µM*
CCOc1cccc(CN2CCC(n3nccc3NC(=O)C3CCCC3)CC2)c1	-19%	3%	i	16µM*	1%
COc1ccc2c(c1)c1nc3ccccc3nc1n2Cc1ccc(OC)c(OC)c1	u	8.2µM*	i	i	-3%
CCN(Cc1ccccc1)S(=O)(=O)c1ccc(C(=O)N(CCCN(C)C)c2nc3c(C)c(C)ccc3s2)cc1	u	16µM*	u	u	6.5µM*
CC(C)CC(C)NNC(=O)c1cc2ccccc2[nH]1 (stereo not given)	u	1%	i	i	-10%
COC(=O)C1C(=O)N(S(=O)(=O)c2ccc([N+](=O)[O-])cc2)c2ccccc21 (stereo not given)	x	x	i	i	x
O=S(=O)(c1ccc(-c2csc(=Nc3ccc(F)cc3)n2CCCCCCO)cc1)N1CCCC1	x	x	i	u	x
CCn1c(SCC(=O)N/N=C/C=C/c2ccco2)nc2ccccc21	-2%	21µM*	i	i	16µM*
COc1ccc2nc(N3C(=O)C(O)=C(C(=O)c4ccco4)C3c3ccc(OC)c(OC)c3)sc2c1 (stereo not given)	x	x	i	i	x
Cc1ccc(S(=O)(=O)CC(=O)Nc2nc(-c3ccccc3)cs2)cc1	u	-11%	i	18µM*	16%
O=C(c1ccco1)N(CC1CCCO1)c1nc(-c2ccccc2)cs1 (stereo not given)	u	u	u	23µM*	26%
COc1ccccc1-c1nc(C#N)c(N2CCc3ccccc3C2)o1	u	16µM*	u	u	17%
CC(=O)c1ccc(N2CCN(C(=O)CCCn3c(=S)[nH]c4cc5c(cc4c3=O)OCO5)CC2)cc1	18µM*	3%	i	u	-4%
Oc1c(N=NC(=S)Nc2ccccc2F)c2ccccc2n1Cc1cccc(Cl)c1	u	7%	6.5µM*	i	0%
CCCN1C/C(=C/c2ccc3c(c2)OCO3)C(=O)/C(=C/c2ccc3c(c2)OCO3)C1	23µM*	u	23µM*	u	4.6µM*
Cc1ccc(-n2nnnc2SCC(=O)NCCC2=CCCCC2)c(C)c1	-8%	11%	i	21µM*	2%
Cc1ccc(N=C(N)N=C(N)N)cc1	-21%	-4%	i	i	-20%
CCOC(=O)Cc1csc(NC(=O)c2csc(C)c2)n1	-3%	4%	i	16µM*	-2%
O=C(C1CCC1)N1CCCc2cc(S(=O)(=O)N3CCN(c4cccc(Cl)c4)CC3)ccc21	x	x	i	i	x
N#Cc1nc(-c2ccccc2F)oc1NCCN1CCOCC1	11%	9%	i	i	0%
CCOC(=O)c1c(C)[nH]c(C(=O)COc2ccc3ccc(=O)oc3c2)c1C	-2%	17%	i	i	-27%
CCOC(=O)c1ccc(NC(=O)c2ccc(C)c(S(=O)(=O)N3CCOCC3)c2)cc1	4.6µM*	u	u	u	2%
CC(C)Oc1ccc(C(=O)N2CCN(c3nc4c(F)cc(F)cc4s3)CC2)cc1	x	x	i	i	x
O=C1C=CC2(C=C1)O[C@H](Cc1ccccc1)[C@@H](Cc1ccccc1)O2	x	u	u	16µM*	0.92µM*
SMILES	ELG1 repair inh	MCF10A rereplic	KB-3-1 cytotox	KB-V1 MDR tox	SW480 rereplic
CCCCCCCC(=O)NNC(=O)Cc1ccccc1	6%	2%	i	i	0%
O=C(Nc1cccnc1Cl)c1ccc(S(=O)(=O)N2CCCCCC2)cc1	u	-5%	i	9.2µM*	-1%
CCc1nnc(SCC(=O)Nc2ccc(Cl)cc2F)c2cc3occc3n12	x	x	u	i	x
CCCOc1ccc(C2=NNC(=O)CC2)cc1	u	12%	i	0.21µM*	-90%
OCc1ccccc1-c1ccc2nccn2c1	x	x	i	i	x
O=C1ON=C(c2ccccc2)/C1=C/c1ccc(O)cc1	u	21%	i	i	21%
O=C(c1ccc2c(c1)CCN2S(=O)(=O)c1ccccc1)N1CCN(c2cccc(Cl)c2)CC1	x	x	i	i	x
COc1ccc(C)cc1Nc1n[n+](-c2ccccc2)c(-c2cc(OC)c(OC)cc2Br)s1	-1%	8%	u	i	u
O=C(NCc1ccco1)C1CC(c2ccc(Cl)cc2)=NO1 (stereo not given)	u	u	i	i	25%
CCOC(=O)c1[nH]c2ccc(OC)cc2c1NC(=O)c1cccc(OC)c1	13µM*	u	i	u	1%
CC(=O)N1CC(C)Sc2ccc(S(=O)(=O)NCc3ccc(Cl)cc3)cc21 (stereo not given)	-12%	12%	23µM*	i	u
C=CCn1c(=O)[nH]c2cc(C(=O)N3CCN(c4ccc(C(C)=O)cc4)CC3)ccc2c1=O	18µM*	9%	i	i	5%
CC1(C)Cc2c(sc3nc(SCC(=O)NCc4ccco4)n(-c4ccccc4)c(=O)c23)CS1	9%	7.1µM*	i	i	-1%[9.22 µM]
NS(=O)(=O)c1ccc(CCNCc2ccccc2OCc2ccc(F)cc2)cc1	12µM*	-2%	i	i	-2%
COc1cc(C2Nc3cc(C)c(C)cc3NC3=C2C(=O)CC(C)(C)C3)ccc1OC(C)=O (stereo not given)	23%	9%	i	u	12%
Cc1cc(OCC(=O)Nc2c(C(=O)c3ccccc3)oc3ccccc23)cc(C)c1Cl	x	x	i	u	x
Cc1cc(O)c2c(c1)C(=O)[C@@]13Oc4c5c(c(O)c6c(O)cc(C)cc46)C(=O)C[C@H](O)[C@H]5[C@@H]1[C@@H](O)CC(=O)C3=C2O	x	10%	i	i	u
CCCCc1c(-c2ccc(OC)c(OC)c2)ncn1CCc1ccccc1OC	x	x	u	9.2µM*	x
Cc1ccccc1OCCC(=O)Nc1cccc(S(=O)(=O)Nc2ccccc2Cl)c1	-27%	u	u	12µM*	5%
COc1ccc(Cl)cc1NC(=O)COC(=O)/C=C/c1c(C)nn(C2CCS(=O)(=O)C2)c1Cl (stereo not given)	13µM*	-5%	i	i	5%
COc1ccc(NC(=O)CSc2nnc3n2CCCCC3)cc1S(=O)(=O)N(C)C	x	x	i	i	x
Cc1ccc(C(C)C)c(OCCNC(=S)Nc2cccc3ccccc23)c1	-14%	u	u	i	5.6µM*
COc1ccc(C(=O)Nc2ncnc3nc[nH]c23)cc1	x	x	i	i	x
